Results on five molecules are retold here after PubChem BioAssay (EPA / NIEHS).

The nature of experiment [1]: ATG_CRE_CIS: Attagene CIS-FACTORIAL HepG2 Assay for human cAMP Responsive Element (CRE) binding protein 3 (AID 2282926). Particulars: HepG2 CRE cis-reporter, Attagene multiplexed mRNA; actives raise or lower the signal. Summed up: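 Induced reporter mRNA from a CRE cis element, measured in HepG2 among many multiplexed units at 24 h. Detection used RT-PCR plus capillary electrophoresis of fluorescent fragments; DMSO served as negative control.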

The target of experiment [2] is CCAAT/enhancer-binding protein beta (Homo sapiens) (UniProt P17676). Description: ATG_C_EBP_CIS: Attagene CIS-FACTORIAL HepG2 Assay for human CCAAT/Enhancer Binding Protein (C/EBP) beta (AID 2282927). The settings on record: HepG2 Attagene cis-factorial transcription factor reporter; actives raise or lower the signal. Summed up: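 Following a 24 h incubation with test chemical, transfected HepG2 cells yielded RNA whose reporter transcripts were quantified by RT-PCR and fluorescent capillary electrophoresis, with DMSO serving as baseline for bidirectional fitting.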

Experiment [3] in a line: ATG_CMV_CIS: Attagene CIS-FACTORIAL HepG2 Assay for human CMV (Internal Marker) (AID 2282928).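 Note: endpoint acts as a background internal control marker rather than a target.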 The settings on record: HepG2 CMV promoter reporter, transcription factor profiling; actives raise or lower the signal. Summed up: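 Fluorescence intensity of RT-PCR-derived reporter fragments, resolved by capillary electrophoresis, gives the signal. HepG2 liver cells bearing transfected cis-element reporters were treated 24 h; activity in either direction was fit relative to DMSO-treated controls.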

Experiment [4] can be described thus: ATG_DR4_LXR_CIS: Attagene CIS-FACTORIAL HepG2 Assay for human Liver X Receptor (LXR), DR4 submotif (AID 2282929). The settings on record: HepG2 Attagene DR4 cis-reporter, mRNA transcription; actives raise or lower the signal. The method, boiled down: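 HepG2 cells were transiently transfected with multiple cis-regulated reporter units and dosed for 24 hours. The DR4 reporter mRNA was quantified by RT-PCR, 6-FAM labelling and capillary electrophoresis. Bidirectional fits used DMSO as baseline.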

Experiment [5] concerns the target Aryl hydrocarbon receptor (Homo sapiens) (UniProt P35869). Description: ATG_Ahr_CIS: Attagene CIS-FACTORIAL HepG2 Assay for human Aryl Hydrocarbon Receptor (Ahr) (AID 2282930). The settings on record: HepG2 AhR cis-factorial reporter transcription; actives raise or lower the signal. Summed up:
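Values derive from bidirectional fitting against DMSO negative control. Underlying signal: cis-element reporter mRNA in transiently transfected HepG2, harvested 24 h post-dose and measured by RT-PCR plus capillary electrophoresis.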

Experiment [6] can be described thus: ATG_AP_1_CIS: Attagene CIS-FACTORIAL HepG2 Assay for human Activator Protein 1 (AP-1) (AID 2282931). Particulars: HepG2 Attagene cis-factorial AP-1 reporter mRNA; actives raise or lower the signal. Summed up:
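HepG2 cells transiently transfected with cis-element-driven reporter transcription units, dosed for 24 hours. Reporter mRNA measured by RT-PCR, 6-FAM labelling, HpaI digestion and capillary electrophoresis. Bidirectional fitting against DMSO baseline.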

Experiment [7] can be described thus: ATG_AP_2_CIS: Attagene CIS-FACTORIAL HepG2 Assay for human Activator Protein 2 (AP-2) (AID 2282932). The settings on record: HepG2 AP-2 cis-reporter, Attagene transcription factor profiling; actives raise or lower the signal. The method, boiled down: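 Assay in transfected HepG2 with promoter-regulated reporters, 24 h incubation after dosing. Signal is reporter mRNA fluorescence (RT-PCR, capillary electrophoresis), analysed for both increases and decreases relative to DMSO controls.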

Experiment [8] is described as follows: ATG_BRE_CIS: Attagene CIS-FACTORIAL HepG2 Assay for human Bone Morphogenetic Protein (BMP) Response Element (BRE) (AID 2282933). The settings on record: HepG2 BMP response element reporter, Attagene transcription factor profiling; actives raise or lower the signal. Summed up:
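Multiplexed cis-reporter assay, HepG2, 24 h exposure. mRNA from reporter units quantified via RT-PCR/CE; DMSO baseline; bidirectional curve fit.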

Experiment [9] concerns the target Retinoic acid receptor alpha (Homo sapiens) (UniProt P10276). Description: ATG_DR5_RAR_CIS: Attagene CIS-FACTORIAL HepG2 Assay for human Retinoic Acid Receptor Alpha (RARE), DR5 submotif (AID 2282934).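 For AC50: reporter responds to endogenous RAR alpha beta and gamma in HepG2 not RARA alone.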 Particulars: HepG2 Attagene cis-factorial RARE DR5 reporter, mRNA; actives raise or lower the signal. Summed up:
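Endpoint fitted in both directions relative to DMSO as negative control. It reflects DR5 cis-element reporter mRNA induction in transiently transfected HepG2 cells, measured 24 h after dosing through RT-PCR and fluorescent capillary electrophoresis.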

In experiment [10] the target is Transcription factor E2F1 (Homo sapiens) (UniProt Q01094). The experiment in a line: ATG_E2F_CIS: Attagene CIS-FACTORIAL HepG2 Assay for human E2F Transcription Factor 1 (AID 2282935). Particulars: HepG2 Attagene cis-reporter, E2F reporter RNA transcripts; actives raise or lower the signal. Summed up:
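In this cis-factorial format, endogenous factor activity drives transfected reporters in HepG2; transcripts collected at 24 h are quantified by fluorescence after RT-PCR and capillary separation.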

The nature of experiment [11]: ATG_E_Box_CIS: Attagene CIS-FACTORIAL HepG2 Assay for human Enhancer Box (E-box) (AID 2282936). The settings on record: HepG2 E-box cis-reporter transcription, actives raise or lower the signal. The method, boiled down:
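Measured 24 h post-dosing in HepG2 cells transfected with multiple cis-regulated reporter units, signal being reporter mRNA induction detected by fluorescent RT-PCR with capillary electrophoresis; gain or loss fitted against DMSO.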

Experiment [12] in a line: ATG_M_61_CIS: Attagene CIS-FACTORIAL HepG2 Assay for M61 Transcription Factor (Internal Marker) (AID 2282937). Particulars: HepG2 Attagene CIS-FACTORIAL M61 internal marker reporter; actives raise or lower the signal. The method, boiled down:
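HepG2 cells transiently transfected with multiplexed cis-promoter reporter units reporting endogenous transcription factor activity, measured 24 h after dosing. Reporter mRNA quantified by RT-PCR and capillary electrophoresis; bidirectional fit against DMSO baseline.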

A short description of experiment [13]: ATG_EGR_CIS: Attagene CIS-FACTORIAL HepG2 Assay for human Early Growth Response 1 (EGR1) (AID 2282938). Particulars: HepG2 Attagene CIS-FACTORIAL EGR reporter mRNA; actives raise or lower the signal. Summed up:
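HepG2 cells transiently transfected with cis-element-driven multiplexed reporter units, dosed for 24 h. EGR1-element reporter mRNA quantified by RT-PCR, 6-FAM labelling, HpaI digestion and capillary electrophoresis; bidirectional fit versus DMSO.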

Experiment [14] in a line: ATG_M_19_CIS: Attagene CIS-FACTORIAL HepG2 Assay for M19 Transcription Factor (Internal Marker) (AID 2282939). Particulars: HepG2 Attagene CIS-FACTORIAL M19 internal marker reporter; actives raise or lower the signal. The method, boiled down:
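Signals come from fluorescence of labelled reporter-specific PCR fragments resolved by capillary electrophoresis, following 24 h treatment of HepG2 cells transfected with cis-promoter reporter units; activity was fitted in both directions relative to DMSO.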

Experiment [15] can be described thus: ATG_ERE_CIS: Attagene CIS-FACTORIAL HepG2 Assay for Estrogen Response Element (ERE) (AID 2282940). The settings on record: HepG2 ERE cis-reporter, Attagene RNA transcript; actives raise or lower the signal. The method, boiled down: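 Fluorescence of capillary-separated, FAM-labelled reporter cDNA fragments indicates reporter mRNA levels in HepG2 cells exposed to chemicals for 24 h. Transient transfection with cis-regulated units; data fitted in both directions against DMSO.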

The nature of experiment [16]: ATG_Ets_CIS: Attagene CIS-FACTORIAL HepG2 Assay for human Erythroblast Transformation Specific (ETS) (AID 2282941). Particulars: HepG2 ETS cis-reporter transcription, actives raise or lower the signal. Summed up:
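Multiplexed reporter transcript profiling: HepG2, 24 h treatment, total RNA to cDNA, PCR, 6-FAM labelling, HpaI cut, capillary electrophoresis. Gain- or loss-of-signal fitted against DMSO.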

Experiment [17] addresses Hepatocyte nuclear factor 3-beta (Homo sapiens) (UniProt Q9Y261). Description: ATG_FoxA2_CIS: Attagene CIS-FACTORIAL HepG2 Assay for human Forkhead box A2 (FOXA2) (AID 2282942). Particulars: HepG2 cis-reporter transcription factor activity, 24 h; actives raise or lower the signal. The method, boiled down: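 HepG2 transiently transfected with a multiplexed cis-promoter reporter library read endogenous FOXA2 activity. After 24 h compound exposure, reporter mRNA was quantified by RT-PCR, HpaI digestion and capillary electrophoresis. Bidirectional fit against DMSO.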

The nature of experiment [18]: ATG_FoxO_CIS: Attagene CIS-FACTORIAL HepG2 Assay for human Forkhead box O (FoxO) (AID 2282943). Particulars: HepG2 Attagene cis-reporter, FoxO element, mRNA; actives raise or lower the signal. The method, boiled down:
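Values reflect reporter mRNA induction or loss in HepG2 cells 24 h post-dosing, fitted bidirectionally with DMSO as negative control and baseline. Detection used RT-PCR and fluorescence capillary electrophoresis.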

Experiment [19] can be described thus: ATG_GATA_CIS: Attagene CIS-FACTORIAL HepG2 Assay for human GATA Binding Protein (AID 2282944). Particulars: HepG2 GATA cis-element reporter, Attagene multiplex mRNA; actives raise or lower the signal. The method, boiled down:
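After transfecting HepG2 cells with multiple cis-regulated reporter units, chemicals are dosed for 24 h; isolated RNA undergoes RT-PCR and fluorescent labeling before capillary electrophoresis, with activity expressed against DMSO.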

Experiment [20] is described as follows: ATG_GLI_CIS: Attagene CIS-FACTORIAL HepG2 Assay for human Zinc Finger Protein GLI1 (AID 2282945). Particulars: HepG2, Attagene cis-factorial reporter mRNA, GLI element; actives raise or lower the signal. The method, boiled down:
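HepG2 cells transiently transfected with cis-promoter multiplexed reporter units report endogenous transcription factor activity. After 24 h chemical exposure, reporter mRNA was quantified by RT-PCR, 6-FAM labelling, HpaI digestion and capillary electrophoresis, with bidirectional fitting against DMSO.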

Where “and” joins values, the source holds several entries; their conditions need not be identical. Equal values may be shown once. The source holds several records for some structures; these can differ, active in one and inactive in another. Calls of active or inactive are those of the source. Rule for the calls: active = hit-call score of the fitted dose curve at least 0.9, where 1 is the maximum; inactive = score below 0.9.

Chain of Aryl hydrocarbon receptor (Homo sapiens) (P35869 whole entry, looked up): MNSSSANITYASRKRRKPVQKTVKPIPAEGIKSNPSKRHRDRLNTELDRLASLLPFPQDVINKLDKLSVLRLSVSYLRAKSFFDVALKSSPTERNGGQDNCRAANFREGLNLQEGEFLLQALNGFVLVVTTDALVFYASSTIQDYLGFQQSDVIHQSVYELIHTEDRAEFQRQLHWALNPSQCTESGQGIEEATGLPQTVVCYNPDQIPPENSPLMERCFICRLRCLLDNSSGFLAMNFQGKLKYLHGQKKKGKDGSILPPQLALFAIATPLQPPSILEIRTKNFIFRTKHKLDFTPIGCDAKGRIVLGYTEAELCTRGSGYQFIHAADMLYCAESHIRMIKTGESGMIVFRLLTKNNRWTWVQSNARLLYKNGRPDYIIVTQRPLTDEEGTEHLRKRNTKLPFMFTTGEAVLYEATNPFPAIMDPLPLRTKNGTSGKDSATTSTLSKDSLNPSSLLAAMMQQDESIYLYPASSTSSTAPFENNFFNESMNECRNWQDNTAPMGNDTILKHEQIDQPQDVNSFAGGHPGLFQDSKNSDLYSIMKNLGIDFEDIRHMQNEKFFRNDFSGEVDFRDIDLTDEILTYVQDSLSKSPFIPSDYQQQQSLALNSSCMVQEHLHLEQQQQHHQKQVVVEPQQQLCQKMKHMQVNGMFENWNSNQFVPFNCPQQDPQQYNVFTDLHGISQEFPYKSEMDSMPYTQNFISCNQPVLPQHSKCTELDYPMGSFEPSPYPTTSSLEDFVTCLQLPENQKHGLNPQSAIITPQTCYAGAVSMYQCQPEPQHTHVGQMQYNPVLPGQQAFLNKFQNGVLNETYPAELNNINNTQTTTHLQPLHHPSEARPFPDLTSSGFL
Chain of Retinoic acid receptor alpha (Homo sapiens) (P10276 whole entry, looked up): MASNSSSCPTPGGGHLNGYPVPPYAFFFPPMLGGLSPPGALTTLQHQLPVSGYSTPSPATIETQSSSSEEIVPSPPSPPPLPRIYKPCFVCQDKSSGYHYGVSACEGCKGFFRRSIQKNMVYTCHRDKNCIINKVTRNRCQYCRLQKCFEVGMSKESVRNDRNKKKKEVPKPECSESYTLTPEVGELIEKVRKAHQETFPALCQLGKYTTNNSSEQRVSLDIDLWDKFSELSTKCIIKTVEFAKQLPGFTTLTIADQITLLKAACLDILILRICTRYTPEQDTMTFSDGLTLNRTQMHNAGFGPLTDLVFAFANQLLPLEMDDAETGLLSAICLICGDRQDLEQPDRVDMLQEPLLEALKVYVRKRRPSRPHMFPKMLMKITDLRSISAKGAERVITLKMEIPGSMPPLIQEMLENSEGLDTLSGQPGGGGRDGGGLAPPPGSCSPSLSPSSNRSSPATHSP
Chain of Hepatocyte nuclear factor 3-beta (Homo sapiens) (Q9Y261 whole entry, looked up): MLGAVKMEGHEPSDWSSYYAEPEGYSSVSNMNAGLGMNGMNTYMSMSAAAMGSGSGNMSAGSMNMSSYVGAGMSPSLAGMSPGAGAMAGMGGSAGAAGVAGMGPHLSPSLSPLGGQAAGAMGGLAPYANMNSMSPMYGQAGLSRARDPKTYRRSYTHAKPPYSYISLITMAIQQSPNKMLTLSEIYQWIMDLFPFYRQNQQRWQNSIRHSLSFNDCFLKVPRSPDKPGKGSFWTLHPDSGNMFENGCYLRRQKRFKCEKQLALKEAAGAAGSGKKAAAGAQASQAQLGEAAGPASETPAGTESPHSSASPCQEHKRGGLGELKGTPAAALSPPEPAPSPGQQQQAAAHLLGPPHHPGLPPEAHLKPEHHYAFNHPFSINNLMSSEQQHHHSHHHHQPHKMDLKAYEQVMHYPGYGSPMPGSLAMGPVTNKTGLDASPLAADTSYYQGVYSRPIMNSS
Chain of CCAAT/enhancer-binding protein beta (Homo sapiens) (P17676 whole entry, looked up): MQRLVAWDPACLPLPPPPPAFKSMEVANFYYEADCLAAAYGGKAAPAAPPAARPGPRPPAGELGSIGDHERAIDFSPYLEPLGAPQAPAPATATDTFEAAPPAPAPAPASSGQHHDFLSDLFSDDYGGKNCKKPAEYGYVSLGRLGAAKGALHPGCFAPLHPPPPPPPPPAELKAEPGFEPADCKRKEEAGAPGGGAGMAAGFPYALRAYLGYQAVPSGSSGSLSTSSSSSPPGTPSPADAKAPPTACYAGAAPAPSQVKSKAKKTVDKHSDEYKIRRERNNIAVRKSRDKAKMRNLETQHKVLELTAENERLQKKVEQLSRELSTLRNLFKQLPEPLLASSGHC
Chain of Transcription factor E2F1 (Homo sapiens) (Q01094 whole entry, looked up): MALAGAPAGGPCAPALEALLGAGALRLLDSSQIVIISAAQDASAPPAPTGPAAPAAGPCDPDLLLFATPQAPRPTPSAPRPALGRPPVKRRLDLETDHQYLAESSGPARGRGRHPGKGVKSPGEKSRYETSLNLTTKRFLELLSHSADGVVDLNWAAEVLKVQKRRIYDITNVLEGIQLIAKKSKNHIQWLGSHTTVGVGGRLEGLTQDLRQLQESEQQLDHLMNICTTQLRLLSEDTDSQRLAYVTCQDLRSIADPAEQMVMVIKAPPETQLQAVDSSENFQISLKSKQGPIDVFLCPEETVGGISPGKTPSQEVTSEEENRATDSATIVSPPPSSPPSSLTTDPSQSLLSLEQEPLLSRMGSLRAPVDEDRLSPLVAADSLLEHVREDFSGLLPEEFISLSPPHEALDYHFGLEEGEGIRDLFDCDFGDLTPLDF

For `CN(C[C@@H](CC[N+]12CCC(C3CCCCC3)(CC1)CC2)c1ccc(Cl)c(Cl)c1)C(=O)c1cc(C(F)(F)F)cc(C(F)(F)F)c1`, the outcome in [1], in experiment [2], in experiment [3], in [4], in experiment [5] and in experiment [6] was inactive. Also, the molecule was called inactive in [7], in [8], in experiment [9], in [10], in experiment [11] and in experiment [12]. Further, the molecule was classed as inactive in [13], in [14], in experiment [15], in [16], in [17] and in [18]. Moreover, the call in [19] and in experiment [20] was inactive.
The term AC50 denotes the midpoint of the concentration-response curve, whichever way the signal moves. On to `Cc1c2ccccc2c(C)c2c1ccc1ccccc12`, for which the molecule was called inactive in experiment [1], in experiment [2], in [7], in experiment [12], in experiment [13] and in experiment [16]. Also, the outcome in experiment [17], in experiment [18], in [19] and in experiment [20] was inactive. The AC50 is 33.1 µM (active) in experiment [3]; 10.4 µM (active) in [4]; 3.38 µM (active) in experiment [5]; 25.5 µM (active) in experiment [6]; 14.6 µM (active) in experiment [8]; 53.3 µM (active) in [9]. Moreover, the AC50 in [11] was 8.32 µM (active); in experiment [14] it was 33.4 µM (active); in experiment [15], 3.55 µM (active).
As for `O=C(O)Cc1cc(I)c(Oc2ccc(O)c(I)c2)c(I)c1`, the molecule was classed as inactive in [1], in [2], in experiment [3], in [4], in experiment [5] and in experiment [6]. The molecule was called inactive in [7], in [8], in experiment [9], in [11], in experiment [12] and in experiment [14]. The result in [16], in [17], in experiment [18], in [19] and in [20] was inactive. Also, the AC50 is 160 µM (active) and 100 µM (active) and 74.8 µM (active) in experiment [6]; 50.9 µM (active) in experiment [7]; 89 µM (active) in experiment [8].
Regarding `OC12N=C(c3ccccc3)SC1Cc1cc(Cl)ccc12` (configuration not stated), the result in experiment [1], in experiment [2], in [3], in experiment [4], in experiment [7] and in experiment [8] was inactive. For the same molecule, the molecule was called inactive in experiment [9], in experiment [10], in experiment [11], in experiment [12], in experiment [13] and in experiment [14]. Further, the molecule was classed as inactive in [16], in experiment [17], in experiment [18], in experiment [19] and in experiment [20]. Moreover, the values for the AC50 in [5], in experiment [6] and in experiment [15] were 2.32 µM (active), 3.8 µM (active) and 1.16 µM (active), respectively.
Turning to `Cc1cc(F)ccc1-c1cc(N2CC[C@@H](O)[C@H]2CO)ncc1N(C)C(=O)C(C)(C)c1cc(C(F)(F)F)cc(C(F)(F)F)c1`, the molecule was called inactive in [1], in experiment [2], in experiment [3], in experiment [4], in experiment [5] and in experiment [6]. Moreover, the outcome in experiment [7], in experiment [8], in [9], in experiment [11], in experiment [12] and in experiment [14] was inactive. For the same molecule, the result in [15], in experiment [16], in experiment [17], in experiment [18], in experiment [19] and in experiment [20] was inactive.
